Measurements: ChEMBL document CHEMBL3988442, “University of Dundee, Small-Polar-MMV Screening Library” (2021)
About 1,000 (1.4%) of roughly 69,000 compounds showed an effect of 50% or more. The full list was thinned out, with strong results kept by preference.

Test system: Leishmania donovani
Assay: Leishmania intramacrophage assay
Assay type: functional, organism-based
Parameters: scale not given: in the data most compounds retested in dose-response had high values

Compound: Cc1nc(C)n(CC2CCCN(Cc3ccc(C(N)=O)cc3)C2)n1 (configuration not stated)
- Percent Effect (30 µM, 30.03 µM): -3.523%

Compound: Cc1ccc(F)c2c1N(C(=O)c1cn(CC(=O)N(C)C)nn1)CCC2
- Percent Effect (30.3 µM, […]): -28.86%

Compound: CCCSCC(=O)NS(=O)(=O)c1ccc2c(c1)OCCO2
- Percent Effect (30 µM, 30.03 µM): 12.46%

Compound: O=C(O)C(F)(F)F.O=C(O)C(F)(F)F.c1c(CN2CCCC2)nc2n1CCN(C1CCOCC1)C2
- Percent Effect (30.3 µM, […]): 25.13%

Compound: CC(C)NC(=O)C1(Cc2ccccc2-c2ccccc2)CCCNC1 (configuration not stated)
- Percent Effect (30.3 µM, […]): 40.16%

Compound: CC(C)NC(=O)C1(Cc2ccccc2-c2cncnc2)CCCNC1 (configuration not stated)
- Percent Effect (30.3 µM, […]): 16.97%

Compound: Cc1ccc(-c2ccccc2CC2(C(=O)NC(C)C)CCCNC2)cc1 (configuration not stated)
- Percent Effect (30.3 µM, […]): 53.92%

Compound: CC(C)(C)C(O)CN1CCN(C(=O)c2cccc3ncccc23)CC1 (configuration not stated)
- Percent Effect (30 µM, 30.03 µM): 14.67%

Compound: Cc1cc(NCc2cn(C)nc2-c2cccnc2)n(C)n1
- Percent Effect (30.3 µM, […]): -18.07%

Compound: O=C1NCCCc2[nH]c(-c3nc(C4CC4)no3)nc21
- Percent Effect (30.3 µM, […]): 0.06758%

Compound: Oc1cc(CCC2CCCCN2)cc(-c2ccncc2)c1 (configuration not stated)
- Percent Effect (30 µM, 30.03 µM): 12.39%

Compound: Oc1cc(CCC2CCCCN2)cc(-c2cccnc2)c1 (configuration not stated)
- Percent Effect (30.3 µM, […]): 51.21%

Compound: Nc1ccc(-c2cc(O)cc(CCC3CCCCN3)c2)cn1 (configuration not stated)
- Percent Effect (30.3 µM, […]): 30.15%

Compound: CC[C@@H](C)[C@H](NC(=O)NC1CCS(=O)(=O)C1)C(=O)NCc1ccncc1 (some centres not stated)
- Percent Effect (30.3 µM, […]): -5.4%

Compound: CNC(=O)CN(C)S(=O)(=O)c1c(Br)cc2[nH]c(=O)oc2c1Cl
- Percent Effect (30.3 µM, […]): 30.57%

Compound: CCNC(=O)CN(CC)S(=O)(=O)c1c(Br)cc2[nH]c(=O)oc2c1Cl
- Percent Effect (30.3 µM, […]): 26.48%

Compound: COC(=O)C(C)CN(C)S(=O)(=O)c1c(Br)cc2[nH]c(=O)oc2c1Cl (configuration not stated)
- Percent Effect (30.3 µM, […]): 53.15%

Compound: COc1cc(OC)c(-c2nc3c([nH]2)c(C2CC2)nn3C)cc1OC
- Percent Effect (30.3 µM, […]): 40.91%

Compound: CC(C)c1ncncc1C(=O)NCCN1CCOCC1
- Percent Effect (30.3 µM, […]): -51.02%

Compound: Cc1ccc(C(=O)Nc2cc(C(C)C)n[nH]2)cn1
- Percent Effect (30 µM, 30.03 µM): -3.681%

Compound: Cc1ccc(CC(=O)Nc2cc(C(C)C)n[nH]2)cn1
- Percent Effect (30 µM): 62.25%

Compound: CC(C)c1cc(NC(=O)c2cccnc2)[nH]n1
- Percent Effect (30 µM): 2.786%

Compound: CC(C)c1cc(NC(=O)c2ccncc2)[nH]n1
- Percent Effect (30 µM): -9.457%

Compound: CC(C)c1cc(NC(=O)c2ccc(C(=O)NC(C)(C)C)cc2)[nH]n1
- Percent Effect (30 µM, 30.03 µM): 58.67%

Compound: CC(C)c1cc(NC(=O)c2ccc([S+]([O-])C(C)C)cc2)[nH]n1 (configuration not stated)
- Percent Effect (30 µM): 33.29%

Compound: CC(=O)N1CCC(NC(=O)Cc2nc3nc(C)cc(C)n3n2)CC1
- Percent Effect (30.3 µM, […]): 9.867%

Compound: O=C(c1ccc(CN2CCCCC2)cc1)N1Cc2cnn(CCO)c2C1
- Percent Effect (30.3 µM, […]): 4.685%

Compound: COCCNC(=O)Nc1ccc(-c2nc(C(C)C)no2)cc1
- Percent Effect (30.3 µM, […]): -5.463%

Compound: Cc1nn(C)c(C)c1C1CCCN1c1ncnc2c1CCC2 (configuration not stated)
- Percent Effect (30.3 µM, […]): 30.84%

Compound: COc1c(C2CCCN2c2ncnc3c2CCC3)c(C)nn1C (configuration not stated)
- Percent Effect (30.3 µM, […]): 55.59%

Compound: Cc1nn(C)c(Cl)c1C1CCCN1c1ncnc2c1CCC2 (configuration not stated)
- Percent Effect (30.3 µM, […]): -27.23%

Compound: O=C(CN1CCSCC1c1ccccc1)N1CCCC1 (configuration not stated)
- Percent Effect (30.3 µM, […]): -14.01%

Compound: O=c1ccc(-c2cccs2)nn1CN1CCCCCC1
- Percent Effect (30 µM, 30.03 µM): 13.2%

Compound: Cc1cc(N2CCC(O)(CN(C)C)C2)c2cc3c(cc2n1)OCO3 (configuration not stated)
- Percent Effect (30.3 µM, […]): -1.24%

Compound: Cn1cc(CN2Cc3cn(C)nc3C(COCC3CC3)C2)cn1 (configuration not stated)
- Percent Effect (30.3 µM, […]): 53.65%

Compound: COc1ccc(CN2Cc3cn(C)nc3C(COCC3CC3)C2)cc1 (configuration not stated)
- Percent Effect (30.3 µM, […]): 16.82%

Compound: Cn1cc2c(n1)C(COCC1CC1)CN(Cc1ccsc1)C2 (configuration not stated)
- Percent Effect (30.3 µM, […]): -18.37%

Compound: CCN(CC1CCOC1)C(=O)Nc1ccc(N2CCCC2)nc1 (configuration not stated)
- Percent Effect (30 µM, 30.03 µM): 21.14%

Compound: COCCN(Cc1cnn(C)c1)C(=O)C1CCCN(C2CCOCC2)C1 (configuration not stated)
- Percent Effect (30.3 µM, […]): 2.022%

Compound: CC(C)c1nnc2n1CCN(C(=O)CN1Cc3ccccc3C1=O)C2
- Percent Effect (30 µM, 30.03 µM): -6.489%

Compound: COc1cccc(NC(=O)CNc2ccc(C(=O)N(C)C)c(Cl)c2)c1
- Percent Effect (30.3 µM, […]): 28.32%

Compound: CC(CC(=O)Nc1ccc(C(=O)N(C)C)c(Cl)c1)n1cccc1 (configuration not stated)
- Percent Effect (30.3 µM, […]): 51.53%

Compound: CC(C)CNC(=O)c1ccc(NC(=O)NC(C)C)cc1Cl
- Percent Effect (30.3 µM, […]): -0.4257%

Compound: CCCN1CCCCC1C(=O)Nc1ccc(-c2nnc[nH]2)cc1 (configuration not stated)
- Percent Effect (30.3 µM, […]): 6.317%

Compound: CC(C)N(CC(=O)Nc1ccc(Br)cc1Cl)Cc1cccnc1
- Percent Effect (30.3 µM, […]): 0.9398%

Compound: Cc1ccnc(CNC(=O)C2CC(=O)N(CCN(C)C)C2)c1 (configuration not stated)
- Percent Effect (30.3 µM, […]): 7.855%

Compound: CN(C)c1nccc(C2CCCCN2Cc2cnn3cccnc23)n1 (configuration not stated)
- Percent Effect (30.3 µM, […]): 15.49%

Compound: CNc1nccc(C2CCCCN2Cc2cnn3cccnc23)n1 (configuration not stated)
- Percent Effect (30.3 µM, […]): 53.78%

Compound: c1cnc2c(CN3CCCCC3c3ccncn3)cnn2c1 (configuration not stated)
- Percent Effect (30.3 µM, […]): 9.705%

Compound: Cc1csc2c(=O)n(CCN3CCC(c4ccccc4)CC3)cnc12
- Percent Effect (30.3 µM, […]): -32.46%

Compound: Cc1nccn1CCCN1CCCC(c2nccn2CC2CCC2)C1 (configuration not stated)
- Percent Effect (30.3 µM, […]): 28.26%

Compound: Cc1nccn1CCCN1CCCC(c2ccccc2)C1 (configuration not stated)
- Percent Effect (30.3 µM, […]): 72.11%

Compound: Cc1nccn1CCCN1CCCC(c2nccn2C)C1 (configuration not stated)
- Percent Effect (30.3 µM, […]): 28.64%

Compound: Cc1cnn(CCNCc2c(C)nn(-c3ccccc3)c2C)c1
- Percent Effect (30.3 µM, […]): -2.378%

Compound: CC(C)c1nc(C(=O)N2C[C@H](C(C)C)[C@@H](N)C2)cs1
- Percent Effect (30.3 µM, […]): 39.61%

Compound: COCCn1nc(C(=O)N2CCN(C)CC2C)ccc1=O (configuration not stated)
- Percent Effect (30.3 µM, […]): 4.243%

Compound: CCCc1nnsc1C(=O)NCC1CCN(c2ncccn2)CC1
- Percent Effect (30.3 µM, […]): 10.89%

Compound: CCCc1nnsc1C(=O)NCC1CCN(c2ccccn2)CC1
- Percent Effect (30 µM, 30.03 µM): 33.4%

Compound: Cc1nnsc1C(=O)NCC1CCN(c2ccccn2)CC1
- Percent Effect (30.3 µM, […]): 51.71%

Compound: COCC(C)NC(=O)c1cc(C)n(-c2cccc(OC)c2)c1C (configuration not stated)
- Percent Effect (30 µM): 9.783%

Compound: CCNc1cc2c(nn1)CCN(C(=O)c1ccsc1)C2
- Percent Effect (30 µM): 18.6%

Compound: COCc1ccc(CNC(=O)C2=NN(c3ccccc3)C(=O)CN2)cc1
- Percent Effect (30 µM, 30.03 µM): 41.01%

Compound: COc1ccc(C)cc1CNC(=O)C1=NN(c2ccccc2)C(=O)CN1
- Percent Effect (30.3 µM, […]): 34.24%

Compound: COc1ccccc1CNC(=O)C1=NN(c2ccc(C)cc2)C(=O)CN1
- Percent Effect (30 µM, 30.03 µM): 61.91%

Compound: COc1ccc(CNC(=O)C2=NN(c3ccc(C)cc3)C(=O)CN2)cc1
- Percent Effect (30.3 µM, […]): 51.58%

Compound: COc1ncccc1CNC(=O)C1=NN(c2ccccc2)C(=O)CN1
- Percent Effect (30.3 µM, […]): -11.09%

Compound: N#Cc1ccc(CNC(=O)C2=NN(c3ccccc3)C(=O)CN2)cc1
- Percent Effect (30.3 µM, […]): 17.15%
